This passage reports Potency and activity change, negative = growth inhibition results from PubChem BioAssay AID686978 (National Center for Advancing Translational Sciences (NCATS), 2013).

Hit rate of the full screen: of about 420,000 compounds, about 64,000 (15%) were called active. About 27% were inconclusive and are not listed. Only a sample is shown. Where a call stands in place of a potency, no number is given. A number with no mark means an inactive call. Calls come from the whole dose curve; as a rule, active = well fitted inhibition curve with a large enough effect; inconclusive = small, poorly fitted or top-dose-only effect; inactive = flat fitted curve, though single readings scatter.
Potency is the fitted concentration of half-maximal effect.

The assay can be described thus: qHTS for Inhibitors of human tyrosyl-DNA phosphodiesterase 1 (TDP1): qHTS in cells in absence of CPT. Note: nearly all actives have a fitted effect of over 55% in size. The settings on record: DT40 Tdp1-/- hTDP1 cells, no CPT, ATP luminescence, 48 h; activity change, negative = growth inhibition: at 46.2 µM (top of the series). An outline of the steps:
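Chicken DT40 Tdp1-/- cells stably complemented with human TDP1 were seeded at 400 cells/well with DMSO in place of 20 nM camptothecin. After compound pinning, cells grew at least 48 hr at 37 °C; viability read by CellTiter-Glo luminescence.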
For orientation: Quantitative high-throughput screening tests each substance at several concentrations.
Take `Cc1ccc(C)c(NC(=O)COC(=O)Cn2c(C)csc2=O)c1`: the Potency result was “inactive”.
The same measure, in the same setting: the value for `N#CCCN(C(=O)COC(=O)c1ccc2c(c1)OCCO2)c1ccccc1` was “inactive”; that for `O=c1c([N+](=O)[O-])cccn1Cc1ccc(F)cc1Cl` was 20.6 µM (active).
In the case of `CCCCC/C=C\C/C=C\CCCCCCCCCC(=O)O`, the activity change, negative = growth inhibition was 6.04% [at 4.12 µM].
Consider `Cc1ccc(CNC(=O)CCN2C(=O)[C@@H]3Cc4ccccc4CN3C2=O)cc1`, for which the Potency result is “inactive”.
The same measure, in the same setting: the value for `COC(=O)C[C@@H]1C=C[C@@H](NS(=O)(=O)c2cccc(OC)c2)[C@@H](CO)O1` was “inactive”; that for `CC1(C)CC(=O)C=C(Nc2ccccc2)C1` was “inactive”; that for `O=S(=O)(O)CCN1CCOCC1` was “inactive”.
As for `COc1ccc(C(=O)CN2C(=O)NC(C)(c3ccc(C)cc3)C2=O)cc1OC` (stereo not drawn), the Potency entry was “inactive”.
In the case of `CCCc1cc(C(=O)Nc2ccc(C(=O)OC)cc2)cs1`, the Potency entry was “inactive”.
Still for that read-out and setting: the value for `CCOC(=O)CCC(=O)OCC(=O)NC(C)C1CC2CCC1C2` (stereo not drawn) was “inactive”; that for `Cc1nn(-c2ccccc2)c(C)c1NC(=O)COC(=O)c1cc(Cl)ccc1O` was “inactive”.
On the same count and under the same terms, under `CCC1CCCCN1C(=O)CSc1nc2c(c(=O)n(C)c(=O)n2C)n1C` (stereo not drawn) stands “inactive”; under `O=C(Nc1cccc(S(=O)(=O)N2CCCCC2)c1)c1ccc2c(c1)OCO2`, 16.4 µM (active); under `CCc1ccc(NC(=O)NC(C)c2ccc3c(c2)OCO3)cc1` (stereo not drawn), “inactive”.
As for `O=C(Nc1ccc(S(=O)(=O)Nc2nccs2)cc1)c1cc(-c2ccncc2)nc2ccccc12`, the Potency result is “inactive”.
With `O=C(O)C1CCN1C1CCCCC1` (stereo not drawn), the Potency entry was “inactive”.
As to `O=S(=O)(c1cccs1)N1CCc2ccccc2C1`, the Potency entry was “inactive”.
On the same count and under the same terms, the value for `CCOc1ccc(NC(=S)N2CCCCCC2)cc1` was “inactive”; that for `Cc1ccc(CN2CCN(Cc3cn(C)nc3-c3ccccc3)CC2CCO)o1` (stereo not drawn) was “inactive”.
The same measure, in the same setting: under `Cc1ccc2nsnc2c1NC(=O)c1ccccc1[N+](=O)[O-]` stands “inactive”; under `COC(=O)Cc1ccc(N(Cc2ccccc2F)S(=O)(=O)c2ccc(Br)cc2)cc1`, 20.6 µM (active); under `O=C(CCc1ccccc1)NNC(=O)c1ccc(Br)cc1`, “inactive”.
Same read-out and setting: the value for `O=C(CN1C(=O)/C(=C\c2ccc(C(F)(F)F)cc2)Sc2ccccc21)NCc1ccco1` was 13 µM (active); that for `CCCNC(=O)COc1coc(CN2CCN(Cc3ccccc3)CC2)cc1=O` was “inactive”.
As for `Cc1ccccc1CSc1nnc(-c2ccccn2)n1N`, the Potency entry was “inactive”.
Still for that read-out and setting: under `O=C(NCCCN1CCN(C2CCCCC2)CC1)Nc1ccccc1C(F)(F)F` stands “inactive”; under `O=C(Cn1c(=S)nc2ccccn21)N1CCc2ccccc2C1`, “inactive”.
Same read-out and setting: the value for `CCOC(=O)NC(=O)CSc1nnc(SCCC(=O)O)s1` was “inactive”; that for `CN(C)c1ccc(/C=C/C(=O)c2ccc(C(C)(C)C)cc2)cc1[N+](=O)[O-]` was 23.1 µM (active).
On the same count and under the same terms, the value for `Cc1nn(-c2cc(Cl)ccc2N)c(=O)c2ccccc12` was “inactive”; that for `Oc1ccc(-c2[nH]ncc2-c2nc3ccccc3s2)c(O)c1` was “inactive”.
With `COc1ccc(N(CC(=O)N2CCOCC2)S(=O)(=O)c2ccccc2)cc1Cl`, the Potency entry is “inactive”.
Consider `O=S(=O)(NN=C1CCCCCCC1)c1ccc(Br)cc1`, for which the Potency result was “inactive”.
Same read-out and setting: under `CCOc1ccc(CCN2C(=S)N([C@@H](CC(C)C)CN3CCC[C@@H]3CN3C(=S)NC[C@@H]3Cc3ccc(O)cc3)C[C@@H]2CC(C)C)cc1` stands 23.1 µM (active); under `Cc1c(CCO)sc[n+]1CC(=O)c1ccc2ccccc2c1`, 15.8 µM (active).
Same read-out and setting: the value for `O=C(Cn1c(-c2cncs2)nc2ccccc21)NC1CCCC1` was “inactive”; that for `CC(=O)c1ccc(OCC(=O)N(C)C2CCS(=O)(=O)C2)cc1` (stereo not drawn) was “inactive”; that for `CCC(=O)N1CCCC1(C)C(=O)Nc1ccc2c(c1)CCN2C(C)=O` (stereo not drawn) was “inactive”.
Same read-out and setting: the value for `COC(=O)c1ccc(NC(=O)CSc2nncc3ccc(OC)c(OC)c23)cc1` was “inactive”; that for `COc1ccc(CN2CCNC(=O)C2CC(=O)N(C)Cc2ccccn2)cc1OC` (stereo not drawn) was “inactive”; that for `COc1ccccc1NC(=O)C1=C(C)Nc2ncnn2C1c1sccc1C` (stereo not drawn) was “inactive”.
Turning to `CC(=O)c1ccc(NC(=O)C(C)OC(=O)c2ccc(NS(=O)(=O)c3ccc4[nH]c(=O)[nH]c4c3)cc2)cc1` (stereo not drawn), the Potency entry was “inactive”.
The same measure, in the same setting: under `Cc1cc(=O)n2nc(N3CCCC(C(=O)NCCC4=CCCCC4)C3)sc2n1` (stereo not drawn) stands “inactive”; under `COc1ccc(CCNC(=S)N2CCN(S(=O)(=O)c3ccc(F)cc3)CC2)cc1`, “inactive”.
The same measure, in the same setting: the value for `CCCCNC1(C#N)CCN(Cc2ccccc2)CC1` was “inactive”.
`CCOC(=O)CCNC(=O)N1CCCC(C(=O)c2ccccc2SC)C1` (stereo not drawn): the Potency entry is “inactive”.
Still for that read-out and setting: under `CN(C)c1nccc(NCc2ccccc2)c1C#N` stands “inactive”; under `Cc1ccc(/C=C/C(=O)Nc2ccc([N+](=O)[O-])c(NC(=O)/C=C/c3ccc(C)o3)c2)o1`, 11.6 µM (active).
On the same count and under the same terms, under `CCc1cccc2c3c([nH]c12)C(CC)(CC(=O)O)OCC3` (stereo not drawn) stands “inactive”; under `CCOc1ccc(C(=O)Nc2cccc(SC)c2)cc1`, 9.2 µM (active).
Same read-out and setting: under `CC1CCCN(CCOCCOc2ccccc2-c2ccccc2)C1` (stereo not drawn) stands 23.1 µM (active).
Take `COc1ccc(-n2c(C)csc2=S)cc1`: the Potency result is “inactive”.
On the same count and under the same terms, the value for `O=C(C1CC(=O)N(c2ccc(Br)cc2)C1)N1CCCC1` (stereo not drawn) was “inactive”; that for `CCCC(=O)N1CCC1(C)C(=O)NCc1ccc(SC)cc1` (stereo not drawn) was “inactive”.
Still for that read-out and setting: under `CCc1nnc(NS(=O)(=O)c2ccc(N=Cc3c(C)[nH]n(-c4ccc(C)cc4)c3=O)cc2)s1` stands 11.2 µM (active).
The same measure, in the same setting: under `C=CCn1c(N)cc(=O)nc1SCC(=O)Nc1cccc2ccccc12` stands “inactive”.
As for `COc1cc(-c2cccnc2)cc2c1OCCN(C(=O)Cc1csc(C)n1)C2`, the Potency entry is “inactive”.
The same measure, in the same setting: the value for `CN1CCN(c2ncc3c(n2)CC(c2ccccc2F)CC3=O)CC1` (stereo not drawn) was 18.4 µM (active); that for `COc1ccc(C)cc1N(CC(=O)N1CCCC1)S(=O)(=O)c1ccccc1` was “inactive”.
Regarding `COCCCn1c(SCc2cccc(OC)c2)nc2cc(OC)c(OC)cc2c1=N`, the Potency was 16.4 µM (active).
Same read-out and setting: under `Cc1csc(CN(C)C(=O)CC2C(=O)NCCN2CC(C)(C)C)n1` (stereo not drawn) stands “inactive”.
On the same count and under the same terms, under `O=C(O)CCc1cccnc1` stands “inactive”.
Still for that read-out and setting: under `Cc1nn(-c2ccccc2)c(C)c1/C=N/NC(=O)CSc1nc2ccccc2c(=O)n1-c1ccccc1` stands 18.4 µM (active); under `Cc1ccc(S(=O)(=O)N2C[C@H]3C(=O)C[C@@H](c4cccc5ccccc45)N(S(=O)(=O)c4ccc(C)cc4)[C@H]3C[C@H]2c2ccc(Cl)cc2)cc1`, “inactive”; under `CCOC(=O)c1sc(NC(=O)CSc2nc(O)c(Cc3ccccc3)c(=O)[nH]2)nc1C`, “inactive”.
For `O=C(Nc1ccccc1C(=O)O)c1cc(S(=O)(=O)N2CCCCC2)cs1`, the Potency entry is “inactive”.
`OC(CNC1CCCC1)COc1ccc(F)cc1` (stereo not drawn): the Potency result is “inactive”.
